Assay [1] has as its target Peroxisome proliferator-activated receptor gamma (Homo sapiens) (UniProt P37231). The assay is described as follows: qHTS assay for small molecule agonists of peroxisome proliferator-activated receptor gamma signaling (AID 588536; active means well fitted curve in the direction sought with a large enough effect in the signal ratio, with a control signal flat, not every such curve was filed as active; the % refers to the signal ratio;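 further: 0% = DMSO basal wells and 100% = rosiglitazone at 2 µM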). Put shortly:
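HEK293 UAS-bla reporter line, 1% charcoal/dextran FBS; titration, 16 h, 37 C; CCF4 loading 2 h RT; fluorescence 460/530 nm. Normalized to rosiglitazone 2 uM = 100%, DMSO = 0%.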
In general terms: Quantitative high-throughput screening tests each substance at several concentrations.

Assay [2] has the same target. The assay is described as follows: qHTS assay for small molecule antagonists of peroxisome proliferator-activated receptor gamma signaling (AID 588537; active means well fitted inhibition curve with a large enough effect in the signal ratio, with a control signal flat, not every such curve was filed as active; the % refers to the signal ratio;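 further: reporter cells co-stimulated with 50 nM rosiglitazone agonist during compound treatment; % of control where 0% means no effect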). Put shortly:
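We seeded GeneBLAzer HEK293 reporter cells at 3000 per well, allowed 6-6.5 h attachment at 37 C, then co-treated with test compound titrations and 50 nM rosiglitazone overnight (16 h). Inhibition was quantified from 460/530 nm emission ratios.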

Assay [3] is described as follows: qHTS assay for small molecule agonists of retinoid X receptor alpha signaling (AID 588544).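 On activation: 0% = DMSO basal wells and 100% = reference agonist.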 The settings on record: HEK293T RXRa-UAS-bla, beta-lactamase reporter, 18 h; 530 nm emission.
The target in assay [4] is Retinoic acid receptor RXR-alpha (Homo sapiens) (UniProt P19793). The assay is described as above.
Retinoic acid receptor RXR-alpha (Homo sapiens), sequence (P19793 whole entry, looked up): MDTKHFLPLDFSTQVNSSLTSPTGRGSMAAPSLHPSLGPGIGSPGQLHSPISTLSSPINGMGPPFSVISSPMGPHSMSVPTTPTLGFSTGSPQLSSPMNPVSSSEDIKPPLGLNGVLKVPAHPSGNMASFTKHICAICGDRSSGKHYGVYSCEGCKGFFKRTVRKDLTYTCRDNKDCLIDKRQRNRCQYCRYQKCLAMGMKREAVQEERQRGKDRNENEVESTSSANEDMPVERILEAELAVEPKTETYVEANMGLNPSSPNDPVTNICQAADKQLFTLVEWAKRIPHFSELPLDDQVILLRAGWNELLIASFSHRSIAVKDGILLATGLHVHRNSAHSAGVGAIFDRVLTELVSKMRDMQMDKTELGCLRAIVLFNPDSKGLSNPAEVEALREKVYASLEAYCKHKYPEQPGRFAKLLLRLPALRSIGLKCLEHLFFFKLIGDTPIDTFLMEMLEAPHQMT
Assay [5] can be described thus: qHTS assay for small molecule antagonists of retinoid X receptor alpha signaling (AID 588546; active means well fitted inhibition curve with a large enough effect in the signal ratio, with a control signal flat, not every such curve was filed as active; the % refers to the signal ratio;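 further: cells stimulated with 9-cis-retinoic acid as agonist; on the % scale 0 is the no-effect control and ±100 the full control effect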). The settings on record: HEK293T RXRa-UAS-bla, beta-lactamase ratio, antagonist mode; measured here: W530 green channel, cytotoxicity proxy. Put shortly:
(§1)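 Beta-lactamase reporter inhibition, read as CCF4 fluorescence ratio (ex 405, em 460/530 nm) after 2 h at RT. HEK293T UAS-bla cells, 2500/well, were stimulated with 9-cis-RA at 500 or 100 nM final alongside test compound for 18 h at 37 C.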

The target of assay [6] is Retinoic acid receptor RXR-alpha (Homo sapiens) (UniProt P19793). The description is as above. The settings on record: HEK293T RXRa-UAS-bla, beta-lactamase ratio, antagonist mode. Put shortly: as §1
Assay [7] addresses Voltage-gated inwardly rectifying potassium channel KCNH2 (Homo sapiens) (UniProt Q12809). The experiment in a line: qHTS Assay for Small Molecule Inhibitors of the Human hERG Channel Activity (AID 588834; active means well fitted inhibition curve with a large enough effect;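 further: top concentration of the series differs between compounds; on the % scale 0 is the no-effect control and ±100 the full control effect; lower thallium flux fluorescence means stronger hERG block; nearly all actives have a fitted effect of over 50% in size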). Put shortly: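 Blockade is seen as reduced FluxOR thallium-flux fluorescence in U2OS cells expressing hERG from a BacMam construct, in Opti-MEM with 2% FCS. Concentration-response data fitted to the Hill equation for AC50.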

Assay [8] is described as follows: qHTS assay for small molecule agonists of the antioxidant response element (ARE) signaling pathway (AID 651741; active means well fitted activation curve with a large enough effect in the signal ratio; the % refers to the signal ratio; further: % of control where 0% means no effect). Put shortly:
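Compounds in DMSO are pinned onto HepG2 ARE-bla cells (2,000/well) that were preincubated 5 h; plates stay 16 h at 37 C, then beta-lactamase activity is detected with LiveBLAzer B/G substrate by fluorescence.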

The nature of assay [9]: qHTS assay for small molecule activators of the p53 signaling pathway (AID 651743; active means well fitted activation curve with a large enough effect in the signal ratio, not every such curve was filed as active; the % refers to the signal ratio; further: series mostly up to about 92 µM; % of control where 0% means no effect). The settings on record: HCT-116 p53RE-bla, beta-lactamase FRET ratio, 16 h; stronger effect = higher value. Put shortly: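 Cell-based beta-lactamase reporter (p53 response elements, HCT-116 background). After a 5-hour preincubation, cells received compound for 16 hours at 37 C; substrate development ran 2 hours at room temperature.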

Assay [10] can be described thus: qHTS assay for small molecule antagonists of peroxisome proliferator-activated receptor delta signaling (AID 588535; active means well fitted inhibition curve with a large enough effect in the signal ratio, with a control signal flat, not every such curve was filed as active; the % refers to the signal ratio;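 on max response: cells co-treated with a PPAR-delta agonist as stimulator during compound exposure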). As to conditions: HEK293T PPARd-UAS-bla, beta-lactamase FRET ratio, 18 h; 460 nm channel. Put shortly: (§2)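 Reporter: UAS-bla under PPAR-delta response element, HEK293T host. Medium: 2% charcoal/dextran FBS. Dosing: titration, 18 hrs, 37 C. Detection: CCF4, 2 hrs RT, 405 ex/460 and 530 em.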

In assay [11] the target is Peroxisome proliferator-activated receptor delta (Homo sapiens) (UniProt Q03181). The description is as above. Put shortly: as §2
Peroxisome proliferator-activated receptor delta (Homo sapiens), sequence (Q03181 whole entry, looked up): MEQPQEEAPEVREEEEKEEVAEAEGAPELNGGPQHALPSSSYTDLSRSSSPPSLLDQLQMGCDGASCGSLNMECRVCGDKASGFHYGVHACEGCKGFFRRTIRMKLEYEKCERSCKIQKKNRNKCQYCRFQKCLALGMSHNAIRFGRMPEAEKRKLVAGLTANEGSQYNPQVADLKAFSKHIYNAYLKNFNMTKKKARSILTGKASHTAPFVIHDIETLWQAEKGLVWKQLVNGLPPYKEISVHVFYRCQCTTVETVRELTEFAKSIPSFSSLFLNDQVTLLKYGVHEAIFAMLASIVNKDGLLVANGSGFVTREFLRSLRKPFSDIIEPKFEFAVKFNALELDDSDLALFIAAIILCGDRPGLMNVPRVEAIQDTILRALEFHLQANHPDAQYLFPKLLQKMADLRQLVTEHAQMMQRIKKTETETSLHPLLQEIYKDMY
Assay [12] deals with Vitamin D3 receptor (Homo sapiens) (UniProt P11473). The experiment in a line: qHTS assay for small molecule antagonists of vitamin D receptor signaling (AID 588541).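 Further: receptor activated by calcitriol during compound treatment; series mostly up to about 77 µM; on the % scale 0 is the no-effect control and ±100 the full control effect.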 Put shortly:
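VDR-UAS-bla HEK293T cells (2000/well, 2% charcoal-stripped FBS) were treated with titrated compounds plus 1-alpha,25-dihydroxyvitamin D3 (50 nM or 3 nM final) for 16 h at 37 C. CCF4 beta-lactamase fluorescence was read; Hill fits gave IC50.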

Assay [13] has the same target. The assay is described as follows: qHTS assay for small molecule agonists of vitamin D receptor signaling (AID 588543).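 Further: 0% = DMSO basal and 100% = reference agonist control.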 Put shortly: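 Measured: β-lactamase reporter activity (CCF4, 405 nm excitation, 460/530 nm emission) in HEK293T VDR-UAS-bla cells after 16 h compound exposure at 37 °C. Normalization against 50 nM 1α,25-dihydroxyvitamin D3 and DMSO; Hill-fit EC50.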

Assay [14] in a line: qHTS assay for small molecule activators of the nuclear factor-kappa B (NF-kB) signaling pathway (AID 651749; active means well fitted activation curve with a large enough effect in the signal ratio; the % refers to the signal ratio; further: series mostly up to about 77 µM; % of control where 0% means no effect). The settings on record: NF-kB-bla ME-180 cells, beta-lactamase FRET ratio, 16 h; stronger effect = higher value. Put shortly: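 Screening used 2,000 ME-180 reporter cells per well exposed to pinned compound (23 nL) or DMSO; after 16 hr at 37C, beta-lactamase expression under NF-kB control was assessed through FRET.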

Assay [15] has as its target Thyroid hormone receptor beta (Homo sapiens) (UniProt P10828). The experiment in a line: qHTS assay for small molecule agonists of thyroid hormone receptor beta signaling (AID 588545).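 Further: 0% = DMSO only and 100% = 10 nM T3.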 Put shortly: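 Efficacy and EC50 values derive from Hill fits of qHTS titration data, normalized to 10 nM T3 and DMSO-only wells. HEK 293 reporter cells were stimulated for 18 hrs at 37 C, with beta-lactamase activity measured by CCF4 fluorescence.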

The target is the same in assay [16]. The experiment in a line: qHTS assay for small molecule antagonists of thyroid hormone receptor beta signaling (AID 588547; active means well fitted inhibition curve with a large enough effect in the signal ratio, with a control signal flat, not every such curve was filed as active; the % refers to the signal ratio;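 further: cells stimulated with 0.4 nM T3 agonist during compound exposure; series mostly up to about 77 µM; on the % scale 0 is the no-effect control and ±100 the full control effect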). The settings on record: TR-UAS-bla HEK293, beta-lactamase ratio, antagonist mode, 18 h. Put shortly: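 TR-UAS-bla GripTite HEK293 cells in 2% charcoal/dextran FBS medium were preincubated 4 h at 37 C, given compound (0.59 nM to 92 uM) plus 0.4 nM T3 (final) for 18 h, then CCF4 for 2 h at RT; Hill fit gave IC50.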

This note sets out measurements from PubChem BioAssay (NCATS).

“And” between values parts separate entries of the source, which are not always exact repeats. Identical values can stand only once. Records with an inconclusive call do not appear. The source made the active and inactive calls. Unless noted, the call rests on the fitted dose curve.

Voltage-gated inwardly rectifying potassium channel KCNH2 (Homo sapiens), sequence (Q12809 whole entry, looked up): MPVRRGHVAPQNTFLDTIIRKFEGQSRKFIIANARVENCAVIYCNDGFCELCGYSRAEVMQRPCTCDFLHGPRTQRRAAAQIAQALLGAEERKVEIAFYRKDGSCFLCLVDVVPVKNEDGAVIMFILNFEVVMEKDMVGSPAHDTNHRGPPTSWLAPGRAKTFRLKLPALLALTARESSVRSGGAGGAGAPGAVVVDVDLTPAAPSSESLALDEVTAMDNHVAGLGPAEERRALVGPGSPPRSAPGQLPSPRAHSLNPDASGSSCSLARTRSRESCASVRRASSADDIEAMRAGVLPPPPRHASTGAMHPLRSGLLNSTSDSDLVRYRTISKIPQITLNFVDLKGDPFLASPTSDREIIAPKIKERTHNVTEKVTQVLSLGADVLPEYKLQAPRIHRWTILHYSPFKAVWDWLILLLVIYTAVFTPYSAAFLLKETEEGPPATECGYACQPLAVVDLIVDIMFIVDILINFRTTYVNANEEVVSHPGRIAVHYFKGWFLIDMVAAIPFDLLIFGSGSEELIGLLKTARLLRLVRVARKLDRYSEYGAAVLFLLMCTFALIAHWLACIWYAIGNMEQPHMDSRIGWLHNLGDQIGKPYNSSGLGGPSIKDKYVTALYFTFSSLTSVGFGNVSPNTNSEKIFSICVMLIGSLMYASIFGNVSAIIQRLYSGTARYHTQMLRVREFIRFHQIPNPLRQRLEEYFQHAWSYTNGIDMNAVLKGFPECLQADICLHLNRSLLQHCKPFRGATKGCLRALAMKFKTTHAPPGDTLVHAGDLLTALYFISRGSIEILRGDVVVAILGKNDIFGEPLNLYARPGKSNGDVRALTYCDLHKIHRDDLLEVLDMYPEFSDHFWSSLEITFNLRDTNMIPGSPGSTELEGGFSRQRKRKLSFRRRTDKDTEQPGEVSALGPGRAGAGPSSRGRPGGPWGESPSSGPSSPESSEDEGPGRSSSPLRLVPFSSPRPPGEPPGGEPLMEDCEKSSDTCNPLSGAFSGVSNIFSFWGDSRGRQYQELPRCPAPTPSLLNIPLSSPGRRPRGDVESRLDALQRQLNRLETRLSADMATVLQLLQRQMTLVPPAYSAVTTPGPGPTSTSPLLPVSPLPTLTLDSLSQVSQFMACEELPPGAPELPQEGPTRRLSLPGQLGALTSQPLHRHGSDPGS
Vitamin D3 receptor (Homo sapiens), sequence (P11473 whole entry, looked up): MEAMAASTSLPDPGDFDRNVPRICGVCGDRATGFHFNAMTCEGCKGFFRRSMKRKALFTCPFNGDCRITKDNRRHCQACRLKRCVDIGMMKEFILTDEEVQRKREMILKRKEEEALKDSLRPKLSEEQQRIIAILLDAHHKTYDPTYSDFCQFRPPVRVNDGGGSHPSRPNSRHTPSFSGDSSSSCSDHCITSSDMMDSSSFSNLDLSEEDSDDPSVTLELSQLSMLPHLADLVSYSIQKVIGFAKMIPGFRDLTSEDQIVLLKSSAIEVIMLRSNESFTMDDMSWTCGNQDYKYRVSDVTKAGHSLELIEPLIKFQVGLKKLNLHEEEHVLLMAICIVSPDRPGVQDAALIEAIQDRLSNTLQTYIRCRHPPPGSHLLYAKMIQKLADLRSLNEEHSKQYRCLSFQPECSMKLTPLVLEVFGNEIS
Peroxisome proliferator-activated receptor gamma (Homo sapiens), sequence (P37231 whole entry, looked up): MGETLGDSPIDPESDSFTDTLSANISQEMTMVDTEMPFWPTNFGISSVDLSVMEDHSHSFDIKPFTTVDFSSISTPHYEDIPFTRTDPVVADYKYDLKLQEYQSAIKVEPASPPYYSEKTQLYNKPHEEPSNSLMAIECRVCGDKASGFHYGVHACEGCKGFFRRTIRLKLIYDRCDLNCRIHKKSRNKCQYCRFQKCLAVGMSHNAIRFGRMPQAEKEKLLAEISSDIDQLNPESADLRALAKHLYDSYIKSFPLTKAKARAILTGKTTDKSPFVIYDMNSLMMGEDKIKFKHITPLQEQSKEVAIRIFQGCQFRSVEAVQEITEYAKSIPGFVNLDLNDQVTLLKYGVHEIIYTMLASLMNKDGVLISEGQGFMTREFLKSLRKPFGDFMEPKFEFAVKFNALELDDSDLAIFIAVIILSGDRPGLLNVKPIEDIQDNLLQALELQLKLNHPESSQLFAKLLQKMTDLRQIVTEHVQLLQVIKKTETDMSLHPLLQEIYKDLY
Thyroid hormone receptor beta (Homo sapiens), sequence (P10828 whole entry, looked up): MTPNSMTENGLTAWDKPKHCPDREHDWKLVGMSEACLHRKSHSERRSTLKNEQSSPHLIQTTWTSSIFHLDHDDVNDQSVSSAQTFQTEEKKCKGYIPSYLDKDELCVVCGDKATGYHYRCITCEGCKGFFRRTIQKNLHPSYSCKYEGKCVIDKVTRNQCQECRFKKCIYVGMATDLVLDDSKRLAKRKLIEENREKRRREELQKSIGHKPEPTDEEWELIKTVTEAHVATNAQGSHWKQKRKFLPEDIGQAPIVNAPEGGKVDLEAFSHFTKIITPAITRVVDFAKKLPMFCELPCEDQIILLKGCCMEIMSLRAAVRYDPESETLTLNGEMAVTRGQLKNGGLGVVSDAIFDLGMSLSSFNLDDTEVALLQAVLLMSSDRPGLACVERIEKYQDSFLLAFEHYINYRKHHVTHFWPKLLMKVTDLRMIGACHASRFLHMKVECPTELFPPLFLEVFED

Turning to `O=C(O)CN(CC(=O)O)CC(=O)O`, the molecule was called inactive in assay [1], in [2] and in assay [4]. Further, the max response in assay [3] was -7.34% and 8.5%; in assay [5], -6.97% and -9%; in assay [6], -2.38% (inactive) and 4.38% (inactive). Further, the Potency entry in assay [7] and in assay [8] was “inactive” throughout. Moreover, the activation in assay [9] was -2.4% (inactive) and 1.34% (inactive) and -0.523% (inactive).

As to `c1ccc(Nc2ccccc2)cc1`, the max response was -10.2% and 19.6% in [10]; -15.4% and 2.86% in assay [3]; 1.16% and -8.24% in assay [5]; -5.42% (inactive) and 3.85% (inactive) in assay [6]. For the same molecule, the Potency entry in [11], in assay [7] and in assay [8] was “inactive” each time. Besides, the molecule was classed as inactive in assay [1], in assay [2], in [12], in assay [13] and in assay [4]. Further, the activation is 1.33% (inactive) and -1.7% (inactive) in assay [9]; 0.526% (inactive) and -2.1% (inactive) in assay [14].

`COC(=O)CS`: the call in assay [2], in [12], in [13] and in assay [4] was inactive. Besides, the max response in assay [3] was -8.12%; in assay [5], -3.61%; in [6] it was 1.63% (inactive). The Potency result in [7] and in assay [8] was “inactive” each time. Also, the activation in assay [9] is -2.8% (inactive); in [14], -0.561% (inactive).

Take `CCCCC(CC)CNCC(CC)CCCC` (stereo unspecified): the max response in [10] is 11.3%; in [3], 2.31%; in assay [5], 0.349%; in assay [6] it was 10% (inactive). Further, the Potency entry in assay [11] and in assay [8] was “inactive” throughout. The molecule was called inactive in [12], in [4] and in assay [15]. The activity change % (negative = inhibition) in assay [16] was 4.7% (inactive). For the same molecule, the activation in assay [14] was -0.684% (inactive).

Turning to `CC(=O)CCc1ccccc1`, the molecule was classed as inactive in [1], in assay [12], in assay [13], in assay [4] and in [15]. Moreover, the values for the max response in assay [3], in [5] and in [6] were -7.54%, -0.836% and 0.594% (inactive), respectively. Moreover, the activity change % (negative = inhibition) in assay [16] is 12% (inactive). For the same molecule, the Potency result in [7] and in assay [8] was “inactive” each time. For the same molecule, the activation is -1.61% (inactive) in assay [9] and 0.0566% (inactive) in assay [14].

For `CC1CCCO1` (stereo unspecified), the max response in assay [10] worked out at 6.05%; in assay [3], 11.5%. Besides, the Potency entry in assay [11], in assay [7] and in [8] was “inactive” each time. In addition, the molecule was called inactive in assay [1], in assay [12] and in assay [4]. Further, the activation in assay [9] was -2.21% (inactive); in assay [14], -0.396% (inactive).

Regarding `CCC(O)C(C)(C)C` (stereo unspecified), the max response is 11.2% in assay [10], -3.08% in [3] and -1.12% in [5]. Moreover, the Potency result in assay [11], in assay [7] and in assay [8] was “inactive” in each case. Also, the call in [1], in [2], in assay [4] and in assay [15] was inactive. Moreover, the activity change % (negative = inhibition) in assay [16] is 9.28% (inactive). Further, the activation in assay [9] is -0.0168% (inactive); in [14] it was -0.45% (inactive).

For the molecule `Cc1cccc(C(=O)O)c1[N+](=O)[O-]`, the call in assay [1], in assay [2], in assay [12], in assay [13], in [4] and in [15] was inactive. Moreover, the max response in assay [3] is -4.96%. Moreover, the activity change % (negative = inhibition) in assay [16] was -11.8% (inactive). Also, in assay [7], the Potency entry is “inactive”. For the same molecule, the results for the activation in assay [9] and in assay [14] were 1.31% (inactive) and -0.935% (inactive), respectively.

On to `O=C(O)CNC(=O)c1ccc([N+](=O)[O-])cc1`, for which the max response in [10] was 53.5%; in assay [3] it was 0.246%; in assay [5] it was -9.96%. The Potency entry in [11], in [7] and in [8] was “inactive” each time. In addition, the molecule was called inactive in assay [1], in [12], in [13], in assay [4] and in assay [15]. Besides, the activity change % (negative = inhibition) in assay [16] is 4.89% (inactive). Besides, the results for the activation in [9] and in assay [14] were -1.97% (inactive) and 0.89% (inactive), respectively.
